According to PubChem BioAssay (Tox21):
“And” between values parts separate entries of the source, which are not always exact repeats. Identical values can stand only once. Results filed as inconclusive are left out. Entries that show only a call come without a potency. Unmarked numbers belong to inactive results. The source made the active and inactive calls. Calls come from the whole dose curve; as a rule, active = well fitted curve in the direction sought with a large enough effect in the repeat runs; inconclusive = weak or mixed curves; inactive = no such curve, though single readings can be large; an effect the other way counts as inactive or inconclusive.

What was measured:
[1] = biological target: Cytochrome P450 1A2 (Homo sapiens) (UniProt P05177); experiment: Cytochrome P450 Family 1 Subfamily A Member 2 (CYP1A2) small molecule antagonists: luciferase reporter qHTS assay (AID 1671199); for activity change, negative = inhibition: series mostly up to about 120 µM
Cytochrome P450 1A2 (Homo sapiens), sequence (P05177 whole entry, looked up): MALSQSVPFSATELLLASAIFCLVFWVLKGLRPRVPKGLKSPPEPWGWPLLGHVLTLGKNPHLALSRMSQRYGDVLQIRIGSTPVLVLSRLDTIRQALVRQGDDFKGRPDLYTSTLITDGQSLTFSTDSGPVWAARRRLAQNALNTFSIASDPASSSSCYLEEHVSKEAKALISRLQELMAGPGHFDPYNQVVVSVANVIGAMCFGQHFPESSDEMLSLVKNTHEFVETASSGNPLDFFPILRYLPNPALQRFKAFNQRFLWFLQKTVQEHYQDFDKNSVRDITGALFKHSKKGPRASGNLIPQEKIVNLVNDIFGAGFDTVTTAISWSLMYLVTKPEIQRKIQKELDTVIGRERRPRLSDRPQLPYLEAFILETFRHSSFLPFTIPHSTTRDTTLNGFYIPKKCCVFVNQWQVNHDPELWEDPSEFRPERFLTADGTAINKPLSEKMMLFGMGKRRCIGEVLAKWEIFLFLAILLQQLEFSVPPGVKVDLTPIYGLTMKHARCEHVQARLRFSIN
Summary of the method: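 Luminescence from luciferin formed by CYP1A2 from a proluciferin substrate, read 20 min after detection reagent. Compound was pre-incubated 10 min with enzyme-substrate, and reaction started with NADPH regeneration solution for 1 h at room temperature; furafylline control.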

[2] = biological target: Voltage-gated inwardly rectifying potassium channel KCNH2 (Homo sapiens) (UniProt Q12809); experiment: Human Ether-a-go-go-Related Gene (hERG) channel small molecule antagonists: fluorescence cell-based qHTS assay (AID 1671200);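 for activity change, negative = inhibition: hERG-expressing U2OS cells given a thallium stimulus after FluxOR II dye loading; series mostly up to about 77 µM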
Voltage-gated inwardly rectifying potassium channel KCNH2 (Homo sapiens), sequence (Q12809 whole entry, looked up): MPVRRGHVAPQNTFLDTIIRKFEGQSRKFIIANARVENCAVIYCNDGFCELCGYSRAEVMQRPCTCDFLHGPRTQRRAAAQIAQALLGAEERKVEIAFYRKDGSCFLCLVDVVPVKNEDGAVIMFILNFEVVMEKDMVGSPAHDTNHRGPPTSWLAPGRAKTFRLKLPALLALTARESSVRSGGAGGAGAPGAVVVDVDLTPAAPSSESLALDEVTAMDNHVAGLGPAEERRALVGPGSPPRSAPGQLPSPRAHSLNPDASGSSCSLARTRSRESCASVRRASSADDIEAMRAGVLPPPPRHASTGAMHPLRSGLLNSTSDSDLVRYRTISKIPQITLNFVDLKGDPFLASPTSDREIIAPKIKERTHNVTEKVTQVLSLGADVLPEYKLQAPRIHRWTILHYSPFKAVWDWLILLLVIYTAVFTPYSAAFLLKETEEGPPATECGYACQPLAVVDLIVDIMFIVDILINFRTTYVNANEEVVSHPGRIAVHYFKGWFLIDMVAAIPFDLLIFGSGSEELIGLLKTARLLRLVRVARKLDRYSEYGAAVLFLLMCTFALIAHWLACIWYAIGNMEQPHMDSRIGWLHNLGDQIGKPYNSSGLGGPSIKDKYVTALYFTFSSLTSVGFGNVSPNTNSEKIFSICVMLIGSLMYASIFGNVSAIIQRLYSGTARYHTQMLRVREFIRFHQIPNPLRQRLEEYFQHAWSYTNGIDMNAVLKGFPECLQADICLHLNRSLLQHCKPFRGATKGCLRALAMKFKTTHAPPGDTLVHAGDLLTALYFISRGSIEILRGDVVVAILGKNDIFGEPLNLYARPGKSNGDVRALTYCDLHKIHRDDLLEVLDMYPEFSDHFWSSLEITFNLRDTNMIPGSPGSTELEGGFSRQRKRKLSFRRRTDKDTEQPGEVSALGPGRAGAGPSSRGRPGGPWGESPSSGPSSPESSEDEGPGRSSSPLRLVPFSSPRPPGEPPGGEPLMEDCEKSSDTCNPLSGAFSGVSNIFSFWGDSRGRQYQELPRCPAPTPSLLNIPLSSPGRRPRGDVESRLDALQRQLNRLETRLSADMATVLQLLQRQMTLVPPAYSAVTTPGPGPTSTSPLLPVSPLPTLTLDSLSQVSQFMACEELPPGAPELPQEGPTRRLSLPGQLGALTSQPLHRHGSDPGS
Summary of the method: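 Read-out: thallium influx as a surrogate for potassium, tracked as fluorescence (480 nm ex/540 nm em) every second for 2 min after Stimulus Buffer addition in dye-loaded hERG-U2OS cells.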

[3] = biological target: Cytochrome P450 3A4 (Homo sapiens) (UniProt P08684); experiment: Cytochrome P450 Family 3 Subfamily A Member 4 (CYP3A4) small molecule antagonists: luciferase reporter qHTS assay (AID 1671201); for activity change, negative = inhibition: series mostly up to about 120 µM
Cytochrome P450 3A4 (Homo sapiens), sequence (P08684 whole entry, looked up): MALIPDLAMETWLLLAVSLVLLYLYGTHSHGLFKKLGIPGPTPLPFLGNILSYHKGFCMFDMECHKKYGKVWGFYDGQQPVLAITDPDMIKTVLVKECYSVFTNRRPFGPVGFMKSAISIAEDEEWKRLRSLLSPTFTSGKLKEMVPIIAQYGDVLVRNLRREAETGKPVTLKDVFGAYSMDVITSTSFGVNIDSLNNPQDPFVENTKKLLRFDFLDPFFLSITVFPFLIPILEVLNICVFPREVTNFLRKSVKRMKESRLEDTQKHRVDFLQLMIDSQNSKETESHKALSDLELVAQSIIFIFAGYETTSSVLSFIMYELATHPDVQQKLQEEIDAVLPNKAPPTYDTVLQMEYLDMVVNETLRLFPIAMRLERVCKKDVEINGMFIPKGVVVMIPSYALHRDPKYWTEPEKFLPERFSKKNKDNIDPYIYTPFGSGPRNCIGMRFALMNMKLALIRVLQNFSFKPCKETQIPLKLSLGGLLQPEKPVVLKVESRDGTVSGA
Summary of the method: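 Luminescent readout (RLU) proportional to CYP3A4 activity, from luciferin generated off a proluciferin substrate. Enzyme–substrate mix plus compound 10 min at room temp, NADPH regeneration 1 h, detection reagent 20 min.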
Note: nearly all actives have a fitted effect of over 50% in size.
Potency is the fitted concentration of half-maximal effect.

Work on `O=S(=O)(O)c1cc(S(=O)(=O)O)c2ccc3c(S(=O)(=O)O)cc(S(=O)(=O)O)c4ccc1c2c43` yielded an activity change, negative = inhibition [1] of -17.6% [at 23.6 µM], an activity change, negative = inhibition [2] of 2.85% [at 15.8 µM] and an activity change, negative = inhibition [3] of 10.6% [at 23.6 µM].
In the case of `Cc1cc(Nc2ccc(O)cc2)ccc1N`, the Potency [1] is reported as 35.4 µM (active) and the Potency [2] is reported as “inactive”.
With `Oc1ccc(-c2ccccc2)c(Cl)c1` the Potency [1] was 12.6 µM (active), the Potency [2] was “inactive” and the Potency [3] was “inactive”.
In the case of `CCOB(OCC)OCC`, the Potency [1] is reported as “inactive”, the Potency [2] is reported as “inactive” and the Potency [3] is reported as “inactive”.
For `Brc1ccccn1`, the Potency [1] was “inactive”, the Potency [2] was “inactive” and the Potency [3] was “inactive”.
`CC(=O)O[C@@H]1C[C@@H]2CC[C@@]1(C)C2(C)C` was tested, and the Potency [1] was 39.9 µM (active), the Potency [2] was “inactive” and the Potency [3] was “inactive”.
`CSc1c(Cl)c(Cl)c(Cl)c(Cl)c1Cl` was tested, and the Potency [1] was 14.1 µM (active), the Potency [2] was “inactive” and the Potency [3] was “inactive”.
With `C=CC(=O)OCCC#N` the Potency [1] was “inactive”, the Potency [2] was “inactive” and the Potency [3] was “inactive”.
With `CC(COC(=O)c1ccccc1)OC(=O)c1ccccc1` (stereo not given) the Potency [1] was 5.64 µM (active), the Potency [2] was 43.6 µM (active) and the Potency [3] was “inactive”.
In the case of `CCCCN(C)C`, the Potency [1] is reported as “inactive”, the Potency [2] is reported as “inactive” and the Potency [3] is reported as “inactive”.
In the case of `CCOCOCC`, the Potency [1] is reported as “inactive”, the Potency [2] is reported as “inactive” and the Potency [3] is reported as “inactive”.
With `C=C(C)CCCC` the Potency [1] was “inactive”, the Potency [2] was “inactive” and the Potency [3] was “inactive”.
`CCCCCCCCCCCCCCCC` was tested, and the Potency [1] was “inactive”, the Potency [2] was “inactive” and the Potency [3] was “inactive”.
For `C=C1C(C)(C)[C@@]2(Cl)C(Cl)[C@]1(Cl)C(Cl)(Cl)C2(Cl)Cl` (stereo not given in full), the Potency [1] was 39.2 µM (active), the Potency [2] was 27 µM (active) and the Potency [3] was 0.985 µM (active).
`Cc1ccc(-n2[nH]c(C)c(N=Nc3cccc(-c4cccc(C(=O)O)c4)c3O)c2=O)cc1C` was tested, and the Potency [1] was “inactive”, the Potency [2] was “inactive” and the Potency [3] was “inactive”.
In the case of `CCc1c(C(=O)O)c(=O)cnn1-c1ccc(Cl)cc1`, the Potency [1] is reported as “inactive”, the Potency [2] is reported as “inactive” and the Potency [3] is reported as “inactive”.
With `CC(=O)Oc1ccc(C2(c3ccc(OC(C)=O)cc3)C(=O)Nc3ccccc32)cc1` the Potency [1] was “inactive”, the Potency [2] was “inactive” and the Potency [3] was “inactive”.
`COc1ccccc1C=O` was tested, and the Potency [1] was “inactive”, the Potency [2] was “inactive” and the Potency [3] was “inactive”.
In the case of `Cc1cccc(N(C)C)c1`, the Potency [1] is reported as “inactive”, the Potency [2] is reported as “inactive” and the Potency [3] is reported as “inactive”.
In the case of `CNC(=S)NN`, the Potency [1] is reported as 39.9 µM (active), the Potency [2] is reported as “inactive” and the Potency [3] is reported as “inactive”.
`CCCCCCCCCCOCC(O)CN` (stereo not given) was tested, and the Potency [1] was 2.88 µM (active), the Potency [2] was 23.9 µM (active) and the Potency [3] was “inactive”.
`CCc1cccc(C)c1` was tested, and the Potency [1] was “inactive”, the Potency [2] was “inactive” and the Potency [3] was “inactive”.
For `CC1=CP(=O)(c2ccccc2)CC1` (stereo not given), the Potency [1] was “inactive”, the Potency [2] was “inactive” and the Potency [3] was “inactive”.
With `CCCC(=O)OCC(COC(=O)CCC)OC(=O)CCC` the Potency [1] was 28.3 µM (active), the Potency [2] was “inactive” and the Potency [3] was “inactive”.
With `CC1CCCCC1` the Potency [1] was 63.3 µM (active), the Potency [2] was “inactive” and the Potency [3] was “inactive”.
`CC[N+](CC)(CC)Cc1ccccc1` was tested, and the Potency [1] was “inactive”, the Potency [2] was “inactive” and the Potency [3] was “inactive”.
`c1cc2c3c(c1)ccc1cccc(c13)C2` was tested, and the Potency [1] was 3.63 µM (active), the Potency [2] was “inactive” and the Potency [3] was “inactive”.
With `OCCN1CN(CCO)CN(CCO)C1` the Potency [1] was “inactive”, the Potency [2] was “inactive” and the Potency [3] was “inactive”.
With `CC(=O)OC1CCCCC1` the Potency [1] was “inactive”, the Potency [2] was “inactive” and the Potency [3] was “inactive”.
With `CC1=CCC(=O)O1` the Potency [1] was “inactive”, the Potency [2] was “inactive” and the Potency [3] was “inactive”.
With `[O]=[Zr]` the Potency [1] was 35.4 µM (active), the Potency [2] was “inactive” and the Potency [3] was “inactive”.
In the case of `CN(Cc1cc(Br)cc(Br)c1N)C1CCCCC1`, the Potency [1] is reported as 32.3 µM (active), the Potency [2] is reported as 10.7 µM (active) and the Potency [3] is reported as “inactive”.
In the case of `CCOC(=O)[C@@](C)(N)Cc1ccc(O)c(O)c1`, the Potency [1] is reported as “inactive”, the Potency [2] is reported as “inactive” and the Potency [3] is reported as “inactive”.
`CO[Si](CCCNCCNCCN)(OC)OC` was tested, and the Potency [1] was “inactive”, the Potency [2] was “inactive” and the Potency [3] was “inactive”.
In the case of `CS(C)(=O)=O`, the Potency [1] is reported as “inactive”, the Potency [2] is reported as “inactive” and the Potency [3] is reported as “inactive”.
In the case of `Nc1ccc2cc3ccc(N)cc3nc2c1`, the Potency [1] is reported as 564 nM (active) and 1.82 µM (active), the Potency [2] is reported as “inactive” and the Potency [3] is reported as 3.99 µM (active).
`OCCCS` was tested, and the Potency [1] was “inactive”, the Potency [2] was “inactive” and the Potency [3] was “inactive”.
With `CC(C)C(=O)OCc1ccccc1` the Potency [1] was “inactive”, the Potency [2] was “inactive” and the Potency [3] was “inactive”.
`c1cc[nH]c1` was tested, and the Potency [1] was “inactive”, the Potency [2] was “inactive” and the Potency [3] was “inactive”.
In the case of `CCCCCCCC(C)=O`, the Potency [1] is reported as 35.6 µM (active), the Potency [2] is reported as “inactive” and the Potency [3] is reported as “inactive”.
In the case of `CC(C)c1ccccc1N`, the Potency [1] is reported as “inactive”, the Potency [2] is reported as “inactive” and the Potency [3] is reported as 28.3 µM (active).
`C[C@@]12C(=O)OC(=O)[C@]1(C)C1CCC2O1` was tested, and the Potency [1] was “inactive”, the Potency [2] was “inactive” and the Potency [3] was “inactive”.
In the case of `COc1cccc(OC)c1O`, the Potency [1] is reported as 35.6 µM (active), the Potency [2] is reported as “inactive” and the Potency [3] is reported as “inactive”.
In the case of `CCc1cccc(CC)c1N(COC)C(=O)CS(=O)(=O)O`, the Potency [1] is reported as “inactive”, the Potency [2] is reported as “inactive” and the Potency [3] is reported as “inactive”.
In the case of `COC(=O)NCCC[Si](OC)(OC)OC`, the Potency [1] is reported as “inactive”, the Potency [2] is reported as “inactive” and the Potency [3] is reported as 28.3 µM (active).
With `CCOC(=O)CC(C)O` (stereo not given) the Potency [1] was “inactive”, the Potency [2] was “inactive” and the Potency [3] was “inactive”.
`CCO[Si](CCCSSSSCCC[Si](OCC)(OCC)OCC)(OCC)OCC` was tested, and the Potency [1] was 71.1 µM (active), the Potency [2] was “inactive” and the Potency [3] was 2.83 µM (active).
